Assay results as given in the supplement of paper PMC9694430.
Where “and” joins values, the source holds several entries; their conditions need not be identical. Equal entries are not always repeated. Structures can show the parent of a compound that is named as a salt.

tested on: LOC_OS01G39600-cb002; assay: thermal shift delta Tm vs DMSO control; higher = stronger stabilization (binding); settings: 12.5 µM; protein concentration 2 µM
In short: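 Compounds dissolved in DMSO were added to purified rice kinase domain constructs, which had been expressed in E. coli, for differential scanning fluorimetry. Each well held 19.5 μl of 2 μM kinase in 100 mM potassium phosphate pH 7.5, 150 mM NaCl, 10% glycerol and 5 × SYPRO Orange. Fluorescence was followed from 25°C to 95°C at a rate of 0.05°C/s. Shifts in Boltzmann-fitted melting temperature are triplicate means relative to DMSO-only protein.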

Row | Structure (SMILES) | thermal shift delta Tm
1 | Cc1ccc(S(=O)(=O)/C=C/C#N)cc1 | -1.97 °C
2 | CCCS(=O)(=O)Nc1ccc(F)c(C(=O)c2c[nH]c3ncc(-c4ccc(Cl)cc4)cc23)c1F [Vemurafenib (PLX4032, RG7204)] | 11.7 °C
3 | C[C@@H](N)c1ccc(C(=O)Nc2ccnc3[nH]ccc23)cc1 | 0.74 °C
4 | O=C(NC1CCNCC1)c1n[nH]cc1NC(=O)c1c(Cl)cccc1Cl | -0.04 °C and 0.17 °C
5 | NCC(=O)Nc1ccc(-n2nc(C(F)(F)F)cc2-c2ccc3c(ccc4ccccc43)c2)cc1 | 2.28 °C
6 | CCn1c(-c2nonc2N)nc2cnc(Oc3cccc(NC(=O)c4ccc(OCCN5CCOCC5)cc4)c3)cc21 | 0.75 °C
7 | COc1cc2c3cc1Oc1c(OC)c(OC)cc4c1[C@@H](Cc1ccc(O)c(c1)Oc1ccc(cc1)C[C@@H]3N(C)CC2)N(C)CC4 [Berbamine (dihydrochloride)] | -0.05 °C
8 | COc1cc2ncc(-c3ccccc3)nc2cc1OC [Tyrphostin AG 1296] | 0.47 °C
9 | C[C@H]1CNCCCN1S(=O)(=O)c1cccc2cncc(F)c12 [Ripasudil (K-115) hydrochloride dihydrate] | 0.39 °C
10 | N#Cc1c(NC(=O)c2cccc3ccccc23)sc2c1CCCC2 [JNK Inhibitor IX] | -0.09 °C
11 | CC(C)N(CCC(=O)c1ccc2ccccc2c1)Cc1ccccc1 | -2.79 °C
12 | COC(=O)c1ccc2c(c1)NC(=O)/C2=C(\Nc1ccc(N(C)C(=O)CN2CCN(C)CC2)cc1)c1ccccc1 [Nintedanib (BIBF 1120)] | 1.74 °C
13 | Nc1ccc(-c2ccc3ncc4ccc(=O)n(-c5cccc(C(F)(F)F)c5)c4c3c2)cn1 [Torin 2] | 0.74 °C
14 | COc1ccc2c(Oc3ccc(NC(=O)c4c(C)n(CC(C)(C)O)n(-c5ccccc5)c4=O)nc3)ccnc2c1 | -0.29 °C
15 | COc1ncc(-c2ccc3nccc(-c4ccnnc4)c3c2)cc1NS(=O)(=O)c1ccc(F)cc1F | 3.65 °C
16 | Cc1c[nH]c(/C=C2\C(=O)Nc3ccccc32)c1CCC(=O)O | 4.55 °C
17 | Cc1cc(Nc2cc(Cl)nc(Oc3ccc([N+](=O)[O-])cc3)n2)n[nH]1 [Autophinib] | 1.82 °C
18 | O=C(c1ccc(/C=C/c2n[nH]c3ccccc23)cc1)N1CCNCC1 | 5.76 °C
19 | COc1ccc(CNC(=O)Nc2ncc([N+](=O)[O-])s2)cc1 | -4.25 °C
20 | Cc1cc2c(F)c(Oc3ncnn4cc(OC[C@@H](C)O)c(C)c34)ccc2[nH]1 | 0.2 °C
21 | C=CC(=O)Nc1cccc(Oc2nc(Nc3ccc(N4CCN(C)CC4)cc3)nc3ccsc23)c1 | 0.15 °C
22 | O=c1cc(N2CCOCC2)oc2c(-c3ccc4c(c3)OCCO4)csc12 | 0.21 °C
23 | c1nc2c(NC3CCCCC3)nc(Nc3ccc(N4CCOCC4)cc3)nc2[nH]1 [Reversine] | 5.31 °C
